# Tau FP inhib – qHTS for Inhibitors of Tau Fibril Formation, Fluorescence Polarization | actives 0.39% (n = 280,000) | Potency, µM (series often up to 57.7 µM), for the others: at the highest dose activity, negative = inhibition, hits mostly inhibitors | K18 P301L tau heparin fibrillization, Alexa594 FP, 6 h | Microtubule-associated protein tau (Homo sapiens), P10636; note: nearly all actives have a fitted effect of over 55% in size
# Target sequence (P10636 561-689 P618L limits assumed): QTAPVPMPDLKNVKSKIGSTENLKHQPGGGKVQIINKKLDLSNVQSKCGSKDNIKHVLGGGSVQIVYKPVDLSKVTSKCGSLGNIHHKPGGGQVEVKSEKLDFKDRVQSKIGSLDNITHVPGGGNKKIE
#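 FP of Alexa 594-tau after heparin (20 uM) induction. Substrate: human K18 P301L, 15 uM unlabeled, 0.24 uM labeled. Buffer 100 mM sodium acetate pH 7. 6 hr, 37 C.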
# TR SRC2 fluor cs – Total Fluorescence Counterscreen for Inhibitors of the Interaction of Thyroid Hormone Receptor and Steroid Receptor Coregulator 2; actives 0.29% (n = 280,000); Potency, µM (doses to about 106 µM), without a hit: at the highest dose fluorescence change, negative = quenching; TRb/SRC2 Texas Red total fluorescence interference; AID 1479, 2009; active = well fitted curve in either direction with a large enough effect; inconclusive = small, poorly fitted or top-dose-only effect
#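 Human TRb ligand-binding domain at 0.6 uM with 20 nM Texas Red SRC2 peptide in Tris buffer containing 1 uM T3 and 5% DMSO, incubated with compound 5 h at ambient temperature. Total fluorescence (555/632 nm) calculated as parallel + 2 × perpendicular.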
# GoLoco inh red – qHTS Assay for Inhibitors of RGS12 GoLoco Motif Activity (Red Fluorophore); Guanine nucleotide-binding protein G(i) subunit alpha-1 (Homo sapiens), P63096; Gai1:RGS12 GoLoco peptide FP, rhodamine, 10 min; Potency, µM (doses to about 61.6 µM), for the others: at the highest dose activity, negative = inhibition, hits mostly inhibitors; actives 0.44% (n = 230,000); active = well fitted inhibition curve with a large enough effect, not every such curve was filed as active; inactive = no such curve, though single readings can be large or run the other way; note: nearly all actives have a fitted effect of over 30% in size
# Target sequence (P63096 whole entry, looked up): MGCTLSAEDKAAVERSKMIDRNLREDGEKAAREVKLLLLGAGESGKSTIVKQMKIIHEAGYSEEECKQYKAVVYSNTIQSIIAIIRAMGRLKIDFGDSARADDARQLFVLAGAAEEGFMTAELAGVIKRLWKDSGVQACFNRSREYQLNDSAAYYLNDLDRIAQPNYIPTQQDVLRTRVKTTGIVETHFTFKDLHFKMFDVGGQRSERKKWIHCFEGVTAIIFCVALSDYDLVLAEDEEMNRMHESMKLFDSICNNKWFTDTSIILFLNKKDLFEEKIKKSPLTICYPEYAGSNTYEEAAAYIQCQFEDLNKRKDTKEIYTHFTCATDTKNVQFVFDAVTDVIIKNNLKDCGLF
# Tau fibril ThT – qHTS for Inhibitors of Tau Fibril Formation, Thioflavin T Binding | AID 1460, 2008 | Potency, µM (highest dose often 57.4 µM), for the others: at the top dose activity, negative = inhibition, actives largely listed as inhibitors | Microtubule-associated protein tau (Homo sapiens), P10636 | recombinant tau K18 P301L, heparin-induced fibrillization, ThT fluorescence | actives 2.1% (n = 270,000); note: nearly all actives have a fitted effect of over 55% in size
#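 Tau K18 P301L fragment (15 uM unlabeled plus 0.24 uM Alexa 594-labeled) in 100 mM sodium acetate pH 7 with compound, fibrillization induced by 20 uM heparin for 6 hr at 37 C. Thioflavin T (30 uM) added, fluorescence read after 1 hr (ex 450, em 510 nm).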
# TRb SRC2 PPI – qHTS for Inhibitors of the Interaction of Thyroid Hormone Receptor and Steroid Receptor Coregulator 2 | TRbeta-SRC2 peptide binding, fluorescence polarization; receptor liganded with 1 µM T3 | AID 1469, 2008 | Potency, µM (titrated, usually from 106 µM), for inactives: at the highest dose activity change, negative = inhibition, most hits filed as inhibitors | actives 0.065% (n = 280,000);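 note: plate controls were bound peptide for no effect and peptide without receptor for full effect; nearly all actives have a fitted effect of over 50% in size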
#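 TRb LBD 0.6 uM + Texas Red SRC2 peptide 20 nM, 1 uM T3, Tris buffer w/ 5% DMSO; compound pinned, 5 h RT; FP read ex 555/em 632; normalized to unbound and bound controls.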
# Tau fluor counter – Counterscreen qHTS for Inhibitors of Tau Fibril Formation, Fluorescence Polarization | actives 0.93% (n = 280,000) | tau K18 P301L (four-repeat tau fragment) Alexa594 fluorescence, heparin fibrillization | Potency, µM (titrated, usually from 57.7 µM), without a hit: at the top dose activity change, negative = decrease; note: nearly all actives have a fitted effect of over 55% in size
#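 Human K18 P301L tau (15 uM unlabeled plus 0.24 uM Alexa 594-labeled, final) in 100 mM sodium acetate pH 7 was mixed with compound and 20 uM heparin and incubated 6 hr at 37 C.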
# * hit, by the source's call; ? = inconclusive; . = no result given; ! = not confirmed by another sample; [ ] = dose if it differs, or a comment. Rows were chosen to be rich in hits. Some 3.2% of all compounds tested hit in one or more screens of this group. Unless noted, calls come from the whole dose curve; as a rule, active = well fitted curve in the direction sought with a large enough effect; inconclusive = small, poorly fitted or top-dose-only effect, or another doubt; inactive = no such curve, though single readings can be large; an effect the other way counts as inactive or inconclusive. Unless noted, % is set by controls: 0 for no effect and ±100 for the full control effect; potency is the fitted concentration of half-maximal effect.
SMILES,Tau FP inhib,TR SRC2 fluor cs,GoLoco inh red,Tau fibril ThT,TRb SRC2 PPI,Tau fluor counter
O=C(Nc1ncc([N+](=O)[O-])s1)c1cccc([N+](=O)[O-])c1,13%,?,1%,18µM*,12%,-14%
CCCCN1CCc2[nH]c(=S)[nH]c(=O)c2C1,5%,0.71µM*[quencher],-18%,-5%,-22%[53 µM],-5%
CC(=O)c1cccc(Nc2nc(-c3cccc(C)c3)nc3ccccc23)c1,7.1µM*,0%,.,-8%,-1%,2.8µM*[quencher]
CC(=O)c1ccc(NC(=O)c2nc(-c3ccccc3)n(-c3ccc(Cl)cc3)n2)cc1,-1%,-3%,.,-17%,13%,-30%
OC[C@H]1NC[C@@H](O)[C@@H](O)[C@@H]1O,.,?,.,.,2%,.
Cc1c(Cl)cccc1-c1ccc(CNc2ccc3[nH]c(=O)[nH]c3c2)o1,?,-6%,.,?,4%,?
Cc1ccc(N(CC(=O)Nc2ccc(C)c(Cl)c2)S(=O)(=O)c2cccs2)cc1,?,-2%,.,12%,6%,?
CCN(C(=O)Cn1nc(Cc2cccnc2)c2ccccc2c1=O)c1ccccc1F,-8%,-1%,.,0%,-9%,-8%
COc1ccc(-c2cc(=O)c3ccc(F)cc3[nH]2)cc1,4%[81.3 µM],1%,6%[88.7 µM],-8%[81.4 µM],7%,-5%[81.3 µM]
COc1ccc(OCC(=O)N2CCN(C(=O)c3cccc(OC)c3)CC2)cc1,-1%,-1%,.,2%,4%,1%
CCC(=O)OCCNc1cc(Sc2nccn2C)c2nonc2c1[N+](=O)[O-],-10%,0%,-6%,4.5µM*,-8%,?
NC(=O)COC(=O)c1cc([N+](=O)[O-])ccc1NCCO,-5%,-5%,-6%,-9%,7%,-11%
COc1c(Cl)cc(C(=O)Nc2cccc(-c3nc4ccccc4[nH]3)c2)cc1Cl,22µM*,4%,.,?,5%,?
CC(=O)/C=C/C1C(C)=CCCC1(C)C (stereo not drawn),.,0%[201 µM],.,.,-1%[201 µM],.
CCOc1ccc(CNS(=O)(=O)c2ccc(-c3coc(C)n3)cc2)cc1,-6%,0.0071µM*[quencher],.,-3%,-11%,-6%
CCCOc1cccc(C(=O)Nc2cc(-c3ccccc3)no2)c1,?,11%,.,-5%,2%,?
Cc1ccc2occ(CC(=O)Nc3ccc(S(=O)(=O)N4CCCC(C)C4)cc3)c2c1 (stereo not drawn),?,-41%,.,2%,3%,?
O=C(NNc1ccccc1Br)C(O)(c1cccc(C(F)(F)F)c1)c1cccc(C(F)(F)F)c1,?,-1%,10%,1%,-4%,?
COc1cc(/C=C2\SC(c3ccc(C)cc3)=NC2=O)cc(OC)c1OC,?,0%,25%,14µM*,-6%,-27%
CN1C/C(=C\c2ccc(N3CCOCC3)cc2)C(=O)/C(=C/c2ccc(N3CCOCC3)cc2)C1,20%,-1%,219%,0.63µM*,0%,5%
Cc1ccccc1NC(=O)CSCn1nnc2c(=O)[nH]c(Cc3ccc(F)cc3)nc21,-2%,-7%,.,-7%,0%,-10%
CCn1c2ccccc2c2cc(C3C(C#N)=C(N)Oc4n[nH]c(COC)c43)ccc21 (stereo not drawn),-17%,-4%,22%,16µM*,-10%,?
O=C1CCCC(O)=C1N=Nc1c(Cl)cc(C(F)(F)F)cc1Cl,-1%,28µM*[fluorescent],1%,?,1.4µM*,-17%
COc1ccc(CCNC(=O)c2ccc3c(c2)CCN3S(=O)(=O)c2ccccc2)cc1OC,-7%,-3%,.,?,0%,?
CCc1nnc(SCc2nc(-c3ccccc3F)oc2C)c2cc3sccc3n12,8%,-1%,.,-17%,-3%,3%

# Source: PubChem BioAssay (National Center for Advancing Translational Sciences (NCATS))
